Common to all, as to assay: DAPPL (digital affinity profiling via proximity ligation, sequencing); 10 mM Tris-HCl pH 7.5, 50 mM NaCl, 1 mM DTT, 4% glycerol, room temperature, 30 min; GST-TFs on glutathione beads, 16-mer random dsDNA library, 0.1% formaldehyde crosslink after washing; high values mean tight binding
For one test, the target named is T1, FLI1 (Homo sapiens, UniProt Q01543 1-452).
T1 sequence: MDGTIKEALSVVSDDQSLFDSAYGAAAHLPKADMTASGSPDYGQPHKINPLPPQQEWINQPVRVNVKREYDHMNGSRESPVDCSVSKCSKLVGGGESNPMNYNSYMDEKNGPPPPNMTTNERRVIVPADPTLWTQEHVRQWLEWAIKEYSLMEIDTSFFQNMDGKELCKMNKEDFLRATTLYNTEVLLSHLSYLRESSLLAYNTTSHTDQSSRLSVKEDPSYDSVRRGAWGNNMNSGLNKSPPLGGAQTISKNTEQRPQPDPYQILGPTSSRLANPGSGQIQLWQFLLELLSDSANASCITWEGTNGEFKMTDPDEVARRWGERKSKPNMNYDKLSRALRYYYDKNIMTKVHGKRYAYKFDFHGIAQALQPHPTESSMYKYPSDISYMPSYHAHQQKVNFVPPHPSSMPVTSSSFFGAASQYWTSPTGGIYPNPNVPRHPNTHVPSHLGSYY
To be noted: protein: recombinant; tags: N-terminal GST; dsDNA, one strand shown. The gist of the method:
(§1)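 Sequencing on an Illumina NextSeq500 followed washing, crosslinking with 0.1% formaldehyde, proximity ligation (BsaI/T4 ligase, 1 h, 37 °C) and PCR amplification of pools that had been incubated for 30 min at room temperature with 200 nmole of a random double-stranded 16-mer DNA library in Tris/NaCl/DTT/glycerol buffer. Each pool held DNA-barcoded human transcription factors, expressed in yeast as GST fusions and captured on glutathione beads, plus a tag-only sample. Binding signal is a hexamer's read frequency for a factor divided by its frequency in the tag-only sample.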

The next test addresses T2, ELK1 (Homo sapiens, UniProt P19419 1-428).
T2 sequence: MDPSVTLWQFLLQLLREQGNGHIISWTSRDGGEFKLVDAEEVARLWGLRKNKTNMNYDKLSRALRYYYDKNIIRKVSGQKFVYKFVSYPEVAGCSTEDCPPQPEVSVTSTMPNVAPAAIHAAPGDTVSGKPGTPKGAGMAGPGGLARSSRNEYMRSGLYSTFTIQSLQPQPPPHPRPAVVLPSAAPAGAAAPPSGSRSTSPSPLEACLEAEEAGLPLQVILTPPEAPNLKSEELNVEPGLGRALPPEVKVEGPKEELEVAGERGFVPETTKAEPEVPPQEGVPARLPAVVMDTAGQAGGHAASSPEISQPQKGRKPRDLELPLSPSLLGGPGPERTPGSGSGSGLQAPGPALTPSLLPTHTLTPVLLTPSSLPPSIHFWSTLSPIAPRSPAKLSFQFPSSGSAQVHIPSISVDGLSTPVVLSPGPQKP
To be noted: protein: recombinant; tags: N-terminal GST; dsDNA, one strand shown. The gist of the method: as §1

For a further test, the target named is T3, GABPA (Homo sapiens, UniProt Q06546 1-454).
T3 sequence: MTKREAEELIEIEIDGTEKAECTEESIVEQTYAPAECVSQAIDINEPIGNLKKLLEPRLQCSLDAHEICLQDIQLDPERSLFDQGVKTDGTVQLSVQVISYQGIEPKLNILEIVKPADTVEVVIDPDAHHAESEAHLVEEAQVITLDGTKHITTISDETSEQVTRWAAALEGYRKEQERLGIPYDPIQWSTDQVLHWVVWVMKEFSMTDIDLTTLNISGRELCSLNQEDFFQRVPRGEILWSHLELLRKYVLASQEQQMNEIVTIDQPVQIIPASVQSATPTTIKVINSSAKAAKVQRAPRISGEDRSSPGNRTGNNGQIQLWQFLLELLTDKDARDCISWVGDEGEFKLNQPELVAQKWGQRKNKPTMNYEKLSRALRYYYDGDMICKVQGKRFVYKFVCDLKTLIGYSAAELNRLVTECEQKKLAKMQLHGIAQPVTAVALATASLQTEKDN
The conditions noted are these: protein: recombinant; tags: N-terminal GST; dsDNA, one strand shown. In a few lines: as §1

The next test concerns the target T4, ERG (Homo sapiens, UniProt P11308 1-479).
T4 sequence: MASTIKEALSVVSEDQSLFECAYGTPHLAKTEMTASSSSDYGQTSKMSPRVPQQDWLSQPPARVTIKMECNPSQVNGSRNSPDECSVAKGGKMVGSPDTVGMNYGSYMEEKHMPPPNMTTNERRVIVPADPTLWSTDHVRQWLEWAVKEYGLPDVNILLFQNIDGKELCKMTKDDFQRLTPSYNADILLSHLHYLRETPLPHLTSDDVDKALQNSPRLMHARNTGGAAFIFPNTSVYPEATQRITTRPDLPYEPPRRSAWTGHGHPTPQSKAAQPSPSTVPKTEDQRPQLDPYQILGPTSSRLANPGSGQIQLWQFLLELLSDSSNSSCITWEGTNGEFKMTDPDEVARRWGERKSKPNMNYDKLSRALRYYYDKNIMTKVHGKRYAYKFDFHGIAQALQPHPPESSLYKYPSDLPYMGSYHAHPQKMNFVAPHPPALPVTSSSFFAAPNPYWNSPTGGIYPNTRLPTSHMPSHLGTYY
The conditions noted are these: protein: recombinant; tags: N-terminal GST; dsDNA, one strand shown. In a few lines: as §1

For another test, the target named is ELF1 (Homo sapiens, UniProt P32519 1-619). The conditions noted are these: protein: recombinant; tags: N-terminal GST; dsDNA, one strand shown. The gist of the method: as §1
The next test addresses T5, EHF (Homo sapiens, UniProt Q9NZC4 1-300).
T5 sequence: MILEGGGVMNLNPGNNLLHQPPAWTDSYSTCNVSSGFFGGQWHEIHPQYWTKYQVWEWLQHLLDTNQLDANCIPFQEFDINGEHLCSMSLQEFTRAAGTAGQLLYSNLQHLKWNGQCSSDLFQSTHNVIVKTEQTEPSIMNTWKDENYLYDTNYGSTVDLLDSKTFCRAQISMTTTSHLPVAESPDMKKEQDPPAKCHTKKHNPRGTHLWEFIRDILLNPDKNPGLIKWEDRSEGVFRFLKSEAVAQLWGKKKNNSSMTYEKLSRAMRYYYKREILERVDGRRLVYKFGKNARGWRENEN
The conditions noted are these: protein: recombinant; tags: N-terminal GST; dsDNA, one strand shown. In a few lines: as §1

Another test deals with SPI1 (Homo sapiens, UniProt P17947 1-270). The conditions noted are these: protein: recombinant; tags: N-terminal GST; dsDNA, one strand shown. The gist of the method: as §1
The next test concerns the target T6, ELK3 (Homo sapiens, UniProt P41970 1-407).
T6 sequence: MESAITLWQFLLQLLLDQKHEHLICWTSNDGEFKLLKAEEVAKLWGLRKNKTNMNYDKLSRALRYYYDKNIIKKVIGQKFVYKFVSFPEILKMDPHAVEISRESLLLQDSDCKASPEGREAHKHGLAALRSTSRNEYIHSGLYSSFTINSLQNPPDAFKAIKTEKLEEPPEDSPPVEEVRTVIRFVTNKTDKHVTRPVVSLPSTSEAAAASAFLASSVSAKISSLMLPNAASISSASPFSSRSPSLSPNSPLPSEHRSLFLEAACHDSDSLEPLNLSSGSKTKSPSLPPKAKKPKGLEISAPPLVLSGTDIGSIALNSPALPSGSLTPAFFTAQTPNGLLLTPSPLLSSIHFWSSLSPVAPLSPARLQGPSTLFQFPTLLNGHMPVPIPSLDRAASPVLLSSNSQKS
To be noted: protein: recombinant; tags: N-terminal GST; dsDNA, one strand shown. In a few lines:
as §1

In a further test the target is T7, FEV (Homo sapiens, UniProt Q99581 1-238).
T7 sequence: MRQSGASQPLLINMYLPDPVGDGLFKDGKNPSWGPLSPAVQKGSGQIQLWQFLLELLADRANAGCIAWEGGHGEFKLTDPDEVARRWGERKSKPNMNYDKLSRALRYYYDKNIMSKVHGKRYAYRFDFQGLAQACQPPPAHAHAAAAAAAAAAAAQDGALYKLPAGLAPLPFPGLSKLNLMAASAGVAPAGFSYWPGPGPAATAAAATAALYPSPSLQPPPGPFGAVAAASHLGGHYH
To be noted: protein: recombinant; tags: N-terminal GST; dsDNA, one strand shown. The gist of the method:
as §1

Another test has as its target ETV5 (Homo sapiens, UniProt P41161 1-510). To be noted: protein: recombinant; tags: N-terminal GST; dsDNA, one strand shown. The gist of the method:
as §1

The target in the next test is HSF1 (Homo sapiens, UniProt Q00613 1-529). To be noted: protein: recombinant; tags: N-terminal GST; chain copies: 3; dsDNA, one strand shown. In a few lines:
as §1

The target of another test is T8, SPIC (Homo sapiens, UniProt Q8N5J4 1-248).
T8 sequence: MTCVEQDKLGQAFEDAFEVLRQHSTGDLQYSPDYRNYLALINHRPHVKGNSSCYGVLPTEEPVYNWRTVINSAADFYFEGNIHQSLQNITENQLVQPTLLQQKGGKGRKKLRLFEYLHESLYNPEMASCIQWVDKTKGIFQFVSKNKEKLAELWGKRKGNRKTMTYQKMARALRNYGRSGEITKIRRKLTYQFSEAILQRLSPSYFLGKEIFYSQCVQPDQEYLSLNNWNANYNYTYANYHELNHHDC
To be noted: protein: recombinant; tags: N-terminal GST; dsDNA, one strand shown. In a few lines:
as §1

In a further test the target is ELF4 (Homo sapiens, UniProt Q99607 1-663). To be noted: protein: recombinant; tags: N-terminal GST; dsDNA, one strand shown. In a few lines:
as §1

A further test has as its target T9, ELK4 (Homo sapiens, UniProt P28324-2 1-405).
T9 sequence: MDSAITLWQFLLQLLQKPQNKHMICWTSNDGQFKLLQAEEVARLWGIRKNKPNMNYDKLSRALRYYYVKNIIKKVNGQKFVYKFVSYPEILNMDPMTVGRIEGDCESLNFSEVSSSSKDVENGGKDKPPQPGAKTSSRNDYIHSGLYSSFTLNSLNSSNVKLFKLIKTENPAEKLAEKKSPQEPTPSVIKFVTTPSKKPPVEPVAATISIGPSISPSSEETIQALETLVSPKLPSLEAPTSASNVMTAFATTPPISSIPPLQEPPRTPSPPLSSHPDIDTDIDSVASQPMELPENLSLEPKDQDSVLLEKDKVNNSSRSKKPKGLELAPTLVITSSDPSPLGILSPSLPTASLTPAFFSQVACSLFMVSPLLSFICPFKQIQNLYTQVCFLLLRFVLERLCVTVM
To be noted: protein: recombinant; tags: N-terminal GST; dsDNA, one strand shown. The gist of the method:
as §1

The target of a further test is T10, ETV2 (Homo sapiens, UniProt O00321 1-342).
T10 sequence: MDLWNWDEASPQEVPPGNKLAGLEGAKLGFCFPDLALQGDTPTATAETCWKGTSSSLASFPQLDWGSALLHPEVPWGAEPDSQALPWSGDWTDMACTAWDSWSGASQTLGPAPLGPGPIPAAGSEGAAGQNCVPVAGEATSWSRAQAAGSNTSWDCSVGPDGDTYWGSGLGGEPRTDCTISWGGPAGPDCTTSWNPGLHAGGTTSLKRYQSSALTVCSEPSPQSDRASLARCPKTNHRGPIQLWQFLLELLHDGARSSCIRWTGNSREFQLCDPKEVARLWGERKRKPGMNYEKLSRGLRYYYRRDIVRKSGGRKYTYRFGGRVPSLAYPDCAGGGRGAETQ
To be noted: protein: recombinant; tags: N-terminal GST; dsDNA, one strand shown. In a few lines: as §1

The next test deals with T11, ELF3 (Homo sapiens, UniProt P78545 1-371).
T11 sequence: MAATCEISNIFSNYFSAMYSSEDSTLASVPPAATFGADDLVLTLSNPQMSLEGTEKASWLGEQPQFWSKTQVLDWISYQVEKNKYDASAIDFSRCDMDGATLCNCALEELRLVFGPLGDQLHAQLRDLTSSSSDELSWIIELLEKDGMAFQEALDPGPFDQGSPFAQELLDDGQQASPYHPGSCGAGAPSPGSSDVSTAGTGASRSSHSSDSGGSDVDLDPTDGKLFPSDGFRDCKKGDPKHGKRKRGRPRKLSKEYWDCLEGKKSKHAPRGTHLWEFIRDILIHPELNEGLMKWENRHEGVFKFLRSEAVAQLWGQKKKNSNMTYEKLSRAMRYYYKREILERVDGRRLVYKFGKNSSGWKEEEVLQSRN
The conditions noted are these: protein: recombinant; tags: N-terminal GST; dsDNA, one strand shown. The gist of the method:
as §1

Another test has as its target CRX (Homo sapiens, UniProt O43186 1-299). The conditions noted are these: protein: recombinant; tags: N-terminal GST; dsDNA, one strand shown. The gist of the method: as §1
The next test concerns the target ETV1 (Homo sapiens, UniProt P50549 1-477). The conditions noted are these: protein: recombinant; tags: N-terminal GST; dsDNA, one strand shown. In a few lines:
as §1

Sequence of ELF1 (P32519 whole entry): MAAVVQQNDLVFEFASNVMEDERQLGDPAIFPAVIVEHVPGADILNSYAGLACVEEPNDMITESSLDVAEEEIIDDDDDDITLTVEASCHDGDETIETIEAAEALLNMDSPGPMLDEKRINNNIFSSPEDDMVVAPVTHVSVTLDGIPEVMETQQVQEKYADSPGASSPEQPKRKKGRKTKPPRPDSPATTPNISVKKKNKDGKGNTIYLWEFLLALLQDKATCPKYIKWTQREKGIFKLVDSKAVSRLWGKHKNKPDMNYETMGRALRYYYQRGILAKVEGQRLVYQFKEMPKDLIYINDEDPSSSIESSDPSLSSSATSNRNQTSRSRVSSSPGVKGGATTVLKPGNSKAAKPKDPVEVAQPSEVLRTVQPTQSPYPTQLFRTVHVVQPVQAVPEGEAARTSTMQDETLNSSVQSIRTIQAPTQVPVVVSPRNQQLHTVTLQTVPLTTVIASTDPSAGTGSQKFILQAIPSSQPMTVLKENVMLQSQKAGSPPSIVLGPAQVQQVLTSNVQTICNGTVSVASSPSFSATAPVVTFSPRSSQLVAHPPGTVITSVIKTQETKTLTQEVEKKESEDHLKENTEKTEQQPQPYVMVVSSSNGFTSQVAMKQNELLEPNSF
Sequence of ETV5 (P41161 whole entry): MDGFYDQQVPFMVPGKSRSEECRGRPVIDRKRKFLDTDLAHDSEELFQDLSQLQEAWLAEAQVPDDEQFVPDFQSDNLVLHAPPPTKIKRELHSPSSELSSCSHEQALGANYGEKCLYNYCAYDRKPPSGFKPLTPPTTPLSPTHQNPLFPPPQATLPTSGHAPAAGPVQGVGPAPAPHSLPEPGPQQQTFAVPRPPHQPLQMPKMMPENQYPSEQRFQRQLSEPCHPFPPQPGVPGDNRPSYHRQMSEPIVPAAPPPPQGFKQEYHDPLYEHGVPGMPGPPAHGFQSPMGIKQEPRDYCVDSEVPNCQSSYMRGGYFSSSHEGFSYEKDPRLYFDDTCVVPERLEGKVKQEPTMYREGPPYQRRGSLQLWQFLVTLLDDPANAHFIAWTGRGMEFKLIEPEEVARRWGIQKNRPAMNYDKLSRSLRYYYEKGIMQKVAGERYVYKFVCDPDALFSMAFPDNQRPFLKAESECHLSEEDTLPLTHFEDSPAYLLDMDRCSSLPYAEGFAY
Sequence of HSF1 (Q00613 whole entry): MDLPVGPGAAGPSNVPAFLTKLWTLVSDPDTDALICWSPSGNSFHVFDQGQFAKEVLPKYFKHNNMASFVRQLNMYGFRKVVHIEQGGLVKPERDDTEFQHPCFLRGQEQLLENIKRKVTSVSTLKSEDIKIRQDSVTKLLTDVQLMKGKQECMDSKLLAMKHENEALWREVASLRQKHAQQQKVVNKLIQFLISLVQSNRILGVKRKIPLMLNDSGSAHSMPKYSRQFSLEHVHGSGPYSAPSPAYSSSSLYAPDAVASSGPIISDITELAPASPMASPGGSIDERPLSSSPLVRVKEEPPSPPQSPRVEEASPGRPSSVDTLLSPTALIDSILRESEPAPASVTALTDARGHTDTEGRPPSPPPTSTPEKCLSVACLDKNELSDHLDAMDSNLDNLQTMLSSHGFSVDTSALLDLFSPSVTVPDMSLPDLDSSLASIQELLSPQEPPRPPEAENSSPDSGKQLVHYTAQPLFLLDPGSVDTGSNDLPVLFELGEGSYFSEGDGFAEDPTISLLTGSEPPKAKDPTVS
Sequence of ELF4 (Q99607 whole entry): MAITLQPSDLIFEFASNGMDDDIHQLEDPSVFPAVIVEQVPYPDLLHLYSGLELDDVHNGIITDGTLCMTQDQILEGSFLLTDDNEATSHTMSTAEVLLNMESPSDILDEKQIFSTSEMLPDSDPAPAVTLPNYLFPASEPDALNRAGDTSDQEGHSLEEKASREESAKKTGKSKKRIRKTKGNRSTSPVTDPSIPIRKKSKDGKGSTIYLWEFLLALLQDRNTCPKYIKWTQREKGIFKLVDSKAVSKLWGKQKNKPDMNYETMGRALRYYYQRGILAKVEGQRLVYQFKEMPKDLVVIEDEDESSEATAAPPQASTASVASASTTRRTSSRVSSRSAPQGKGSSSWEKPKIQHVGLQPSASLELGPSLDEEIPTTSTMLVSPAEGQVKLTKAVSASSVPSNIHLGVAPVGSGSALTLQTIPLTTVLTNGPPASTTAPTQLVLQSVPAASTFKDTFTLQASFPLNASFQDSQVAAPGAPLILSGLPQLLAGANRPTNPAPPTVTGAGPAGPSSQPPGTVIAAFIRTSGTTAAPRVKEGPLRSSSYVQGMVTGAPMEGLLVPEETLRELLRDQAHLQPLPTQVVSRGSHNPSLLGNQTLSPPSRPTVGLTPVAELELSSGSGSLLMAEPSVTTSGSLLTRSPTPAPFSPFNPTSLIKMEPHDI
Sequence of CRX (O43186 whole entry): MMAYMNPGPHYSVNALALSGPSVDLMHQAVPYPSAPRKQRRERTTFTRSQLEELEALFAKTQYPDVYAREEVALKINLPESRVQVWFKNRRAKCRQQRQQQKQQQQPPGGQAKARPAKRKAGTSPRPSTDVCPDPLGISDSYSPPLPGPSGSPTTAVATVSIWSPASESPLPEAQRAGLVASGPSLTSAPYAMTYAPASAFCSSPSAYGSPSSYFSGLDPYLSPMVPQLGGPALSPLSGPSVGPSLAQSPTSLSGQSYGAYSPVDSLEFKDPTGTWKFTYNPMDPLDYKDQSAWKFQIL
Sequence of ETV1 (P50549 whole entry): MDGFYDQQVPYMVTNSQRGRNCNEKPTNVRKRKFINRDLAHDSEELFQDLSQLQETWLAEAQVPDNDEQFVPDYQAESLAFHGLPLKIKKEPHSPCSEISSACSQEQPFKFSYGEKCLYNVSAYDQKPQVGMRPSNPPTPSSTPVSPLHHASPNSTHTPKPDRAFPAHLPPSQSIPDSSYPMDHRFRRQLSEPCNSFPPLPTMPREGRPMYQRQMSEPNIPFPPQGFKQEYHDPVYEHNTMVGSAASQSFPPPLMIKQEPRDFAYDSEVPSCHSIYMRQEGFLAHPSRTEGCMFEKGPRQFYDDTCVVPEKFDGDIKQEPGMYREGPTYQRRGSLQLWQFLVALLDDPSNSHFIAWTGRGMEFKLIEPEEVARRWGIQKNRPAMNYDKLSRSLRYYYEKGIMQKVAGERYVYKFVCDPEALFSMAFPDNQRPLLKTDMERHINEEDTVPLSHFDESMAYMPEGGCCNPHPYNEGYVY

Consider ATCATT, for which the binding signal in the test with FLI1 is 1.07 fold enrichment (6-mer frequency, TF over GST control); with ELK1 it was 1.05 fold enrichment (6-mer frequency, TF over GST control); in the test with GABPA, 1.06 fold enrichment (6-mer frequency, TF over GST control); with ERG it was 1.02 fold enrichment (6-mer frequency, TF over GST control); in the test with ELF1, 1.05 fold enrichment (6-mer frequency, TF over GST control); in the test with EHF, 1.01 fold enrichment (6-mer frequency, TF over GST control). Further, the binding signal was 1.05 fold enrichment (6-mer frequency, TF over GST control) with SPI1; 1.01 fold enrichment (6-mer frequency, TF over GST control) with ELK3; 1.08 fold enrichment (6-mer frequency, TF over GST control) in the test with FEV; 1.07 fold enrichment (6-mer frequency, TF over GST control) in the test with ETV5; 1.18 fold enrichment (6-mer frequency, TF over GST control) in the test with HSF1; 1.01 fold enrichment (6-mer frequency, TF over GST control) with SPIC. For the same sequence, the binding signal with ELF4 is 1.05 fold enrichment (6-mer frequency, TF over GST control); with ELK4, 1.06 fold enrichment (6-mer frequency, TF over GST control); with ETV2 it was 1.15 fold enrichment (6-mer frequency, TF over GST control); in the test with ELF3, 1.05 fold enrichment (6-mer frequency, TF over GST control); with CRX, 1.28 fold enrichment (6-mer frequency, TF over GST control); in the test with ETV1, 1.06 fold enrichment (6-mer frequency, TF over GST control).
